Values joined by “and” are separate entries in the source; they are usually repeats but may differ in a detail not shown here. Identical values can stand only once. Inconclusive results are not listed. Where a structure was tested more than once in an assay, its records may differ in their call. Active and inactive are the calls of the source. Unless noted, the call rests on the fitted dose curve; in most records, active means well fitted curve in the direction sought with a large enough effect in the repeat runs; inconclusive means weak or mixed curves; inactive means no such curve, though single readings can be large; an effect the other way counts as inactive or inconclusive.
Key:
[1] = qHTS assay to identify small molecule agonists of the estrogen receptor alpha (ER-alpha) signaling pathway in the presence of an antagonist - cell viability counter screen (AID 1259386);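 further: cells exposed to compounds for 22 h at 37 °C before the viability read; nearly all actives have a fitted effect of over 30% in size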; further: potency means the concentration at half of the fitted maximal effect
Method in brief: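 Steps: 5-day stripped-FBS culture; seed and incubate 24hr; add ICI-182,780 (10.0nM final); pin 15-point compound titration; incubate 22hr at 37C; add CellTiter-Fluor at 21hr; read fluorescence.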

[2] = qHTS assay to identify small molecule agonists of the progesterone receptor (PR) signaling pathway - cell viability counter screen (AID 1346799; calls by dose curve; further: nearly all actives have a fitted effect of over 45% in size; further: potency means the concentration at half of the fitted maximal effect)
Method in brief: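 Multiplexed viability read: CellTiter-Glo luminescence, 30 min RT, following LiveBLAzer FRET measurement on PR-UAS-bla HEK293T cells exposed to compounds 16 hr.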

[3] = qHTS assay to identify small molecule antagonists of the TGF-beta/Smad signaling pathway - cell viability counter screen (AID 1346824); further: nearly all actives have a fitted effect of over 50% in size; further: potency means the concentration at half of the fitted maximal effect
Method in brief: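 Cytotoxicity counter-screen run in the same wells as the beta-lactamase Smad reporter read: CellTiter-Glo luminescence after 30 min at room temperature. HEK 293T SBE-bla cells had 5 hr compound exposure at 37 C with TGF-beta1 (0.25 ng/mL stock).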

[4] = qHTS assay to identify small molecule agonists of the TGF-beta/Smad signaling pathway - cell viability counter screen (AID 1346829); further: nearly all actives have a fitted effect of over 45% in size; further: potency means the concentration at half of the fitted maximal effect
Method in brief: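 CellTiter-Glo luminescence readout; SBE-bla HEK 293T cells, overnight plating, compound 5 hr at 37 C/5% CO2, then bla substrate 2 hr RT, then CellTiter-Glo 30 min RT.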

[5] = qHTS assay to identify small molecule agonists of the TGF-beta/Smad signaling pathway (AID 1346859; active means well fitted activation curve with a large enough effect in the signal ratio in the repeat runs, not every such curve was filed as active; the % refers to the signal ratio; further: series mostly up to about 77 µM; on the % scale 0 is the no-effect control and ±100 the full control effect)
Method in brief: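 Screening used HEK 293T SBE-bla cells at 4,000/well. Test agents: 5 hr, 37 C. Detection: FRET substrate, 2 hr RT, then excitation 405 nm with emissions at 460 and 530 nm.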

[6] = biological target: Thyrotropin-releasing hormone receptor (Homo sapiens) (UniProt P34981); experiment: qHTS assay to identify small molecule antagonists of the thyrotropin-releasing hormone receptor (TRHR) signaling pathway (AID 1346877; active means well fitted inhibition curve with a large enough effect in the repeat runs, not every such curve was filed as active; further: series mostly up to about 51 µM; on the % scale 0 is the no-effect control and ±100 the full control effect)
Sequence of Thyrotropin-releasing hormone receptor (Homo sapiens) (P34981 whole entry, looked up): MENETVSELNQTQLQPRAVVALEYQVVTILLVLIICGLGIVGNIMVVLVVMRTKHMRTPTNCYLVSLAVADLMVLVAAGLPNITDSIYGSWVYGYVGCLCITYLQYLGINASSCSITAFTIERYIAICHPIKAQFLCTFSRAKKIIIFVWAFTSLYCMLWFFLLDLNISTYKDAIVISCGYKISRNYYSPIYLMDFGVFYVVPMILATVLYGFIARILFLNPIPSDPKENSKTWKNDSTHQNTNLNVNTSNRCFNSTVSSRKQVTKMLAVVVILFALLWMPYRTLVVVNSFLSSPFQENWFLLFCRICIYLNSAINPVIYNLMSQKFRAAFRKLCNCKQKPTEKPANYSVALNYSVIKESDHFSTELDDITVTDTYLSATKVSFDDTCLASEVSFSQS
Method in brief: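 Human TRHR in HEK293 cells; inhibition of the intracellular calcium rise triggered by 1 nM TRH was followed by fluorescence over 3 min. Compounds were run at 15 concentrations, three replicates each.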

[7] = biological target: Thyrotropin-releasing hormone receptor (Homo sapiens) (UniProt P34981); experiment: qHTS assay to identify small molecule agonists of the thyrotropin-releasing hormone receptor (TRHR) signaling pathway (AID 1346891; calls by dose curve; further: series mostly up to about 58 µM; on the % scale 0 is the no-effect control and ±100 the full control effect)
Method in brief: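 Readout was intracellular calcium fluorescence in TRHR-Hek293 cells. Cells were incubated 18 h, dye-loaded 2 h at 37 °C, and treated with compound in agonist mode.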

[8] = Human pregnane X receptor (PXR) small molecule agonists, qHTS cell viability counter screen (AID 1346977); further: nearly all actives have a fitted effect of over 50% in size; further: potency means the concentration at half of the fitted maximal effect
Method in brief: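 In each well, the PXR reporter HepG2 line was checked for viability: CellTiter-Fluor reagent added 23hr post-dosing, fluorescence read after 1hr incubation at 37C.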

[9] = Caspase-3/7 induction in HepG2 cells by small molecules, qHTS assay (AID 1346978); further: nearly all actives have a fitted effect of over 15% in size; further: potency means the concentration at half of the fitted maximal effect
Method in brief: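 Caspase-3/7 induction was measured by Caspase-Glo 3/7 luminescence (30 min, room temperature) after a 17 hr compound exposure of wild-type HepG2 cells seeded at 2,000 per well and pre-incubated 5 hr.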

[10] = Caspase-3/7 induction in CHO-K1 cells by small molecules, qHTS cell viability counter screen (AID 1346979); further: potency means the concentration at half of the fitted maximal effect; nearly all actives have a fitted effect of over 35% in size
Method in brief: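 Following a 5hr settling period, CHO-K1 cells at 1,500 per well received DMSO-dissolved compounds. Cell viability was quantified 16hr later by CellTiter-Fluor fluorescence, measured after 1hr with reagent at 37C.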

[11] = Caspase-3/7 induction in CHO-K1 cells by small molecules, qHTS assay (AID 1346980); further: nearly all actives have a fitted effect of over 15% in size; further: potency means the concentration at half of the fitted maximal effect
Method in brief: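 Luminescent Caspase-Glo 3/7 read (30min, room temperature) quantified apoptosis induction. Cells were wild-type CHO-K1, treated with compound for 17hr at 37 C and 5% CO2.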

[12] = Caspase-3/7 induction in HepG2 cells by small molecules, qHTS cell viability counter screen (AID 1346981); further: potency means the concentration at half of the fitted maximal effect; nearly all actives have a fitted effect of over 30% in size
Method in brief: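 The parent HepG2 line is plated at 2,000 cells per well and rested 5 hr before compound pinning from DMSO stocks. Following a 16-hr treatment at 37 C, a fluorogenic live-cell substrate (CellTiter-Fluor) reports viability after 1 hr.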

[13] = biological target: Nuclear receptor subfamily 1 group I member 2 (Homo sapiens) (UniProt O75469); experiment: Human pregnane X receptor (PXR) small molecule agonists, qHTS assay (AID 1346982); further: nearly all actives have a fitted effect of over 35% in size; further: potency means the concentration at half of the fitted maximal effect; on activation: on the % scale 0 is the no-effect control and ±100 the full control effect
Sequence of Nuclear receptor subfamily 1 group I member 2 (Homo sapiens) (O75469 whole entry, looked up): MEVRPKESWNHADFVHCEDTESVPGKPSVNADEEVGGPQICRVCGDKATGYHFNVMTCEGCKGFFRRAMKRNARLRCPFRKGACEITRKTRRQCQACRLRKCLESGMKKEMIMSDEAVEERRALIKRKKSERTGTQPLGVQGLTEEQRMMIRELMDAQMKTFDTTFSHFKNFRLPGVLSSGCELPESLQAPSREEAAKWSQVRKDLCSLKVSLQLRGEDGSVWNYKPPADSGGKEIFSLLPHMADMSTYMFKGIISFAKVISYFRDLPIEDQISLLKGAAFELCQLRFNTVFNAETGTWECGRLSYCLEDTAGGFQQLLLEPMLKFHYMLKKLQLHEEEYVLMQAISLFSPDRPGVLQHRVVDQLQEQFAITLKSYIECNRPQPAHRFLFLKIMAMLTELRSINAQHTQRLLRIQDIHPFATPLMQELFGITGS
Method in brief: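 After plating in 5% charcoal-stripped FBS and a 5 hr rest, PXR-Luc HepG2 cells received compounds in DMSO. Following 24 hr at 37 C, ONE-Glo was added and light output read.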

[14] = biological target: Cytochrome P450 2D6 (Homo sapiens) (UniProt P10635); experiment: Cytochrome P450 Family 2 Subfamily D Member 6 (CYP2D6) small molecule antagonists: luciferase reporter qHTS assay (AID 1671196); further: nearly all actives have a fitted effect of over 50% in size; further: potency means the concentration at half of the fitted maximal effect
Sequence of Cytochrome P450 2D6 (Homo sapiens) (P10635 whole entry, looked up): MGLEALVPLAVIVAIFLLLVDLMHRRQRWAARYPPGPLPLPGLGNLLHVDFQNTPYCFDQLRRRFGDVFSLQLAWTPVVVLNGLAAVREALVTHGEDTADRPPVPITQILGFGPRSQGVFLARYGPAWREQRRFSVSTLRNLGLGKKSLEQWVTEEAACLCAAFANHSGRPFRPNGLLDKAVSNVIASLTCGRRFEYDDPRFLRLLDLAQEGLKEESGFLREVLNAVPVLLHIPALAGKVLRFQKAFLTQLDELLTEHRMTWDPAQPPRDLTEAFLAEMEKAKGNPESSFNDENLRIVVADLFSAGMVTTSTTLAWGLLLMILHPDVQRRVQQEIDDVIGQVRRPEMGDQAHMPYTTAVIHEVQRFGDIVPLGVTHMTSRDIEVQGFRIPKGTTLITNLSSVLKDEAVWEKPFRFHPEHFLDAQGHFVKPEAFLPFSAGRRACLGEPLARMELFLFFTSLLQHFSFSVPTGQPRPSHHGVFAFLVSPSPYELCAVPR
Method in brief: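 Quantitative HTS of Tox21 chemicals against CYP2D6 using a luminescent proluciferin substrate. After NADPH addition, 1 h room-temperature reaction; luminescence recorded 20 min post detection reagent.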

[15] = biological target: Cytochrome P450 2C19 (Homo sapiens) (UniProt P33261); experiment: Cytochrome P450 Family 2 Subfamily C Member 19 (CYP2C19) small molecule antagonists: luciferase reporter qHTS assay (AID 1671197); further: potency means the concentration at half of the fitted maximal effect; nearly all actives have a fitted effect of over 65% in size
Sequence of Cytochrome P450 2C19 (Homo sapiens) (P33261 whole entry, looked up): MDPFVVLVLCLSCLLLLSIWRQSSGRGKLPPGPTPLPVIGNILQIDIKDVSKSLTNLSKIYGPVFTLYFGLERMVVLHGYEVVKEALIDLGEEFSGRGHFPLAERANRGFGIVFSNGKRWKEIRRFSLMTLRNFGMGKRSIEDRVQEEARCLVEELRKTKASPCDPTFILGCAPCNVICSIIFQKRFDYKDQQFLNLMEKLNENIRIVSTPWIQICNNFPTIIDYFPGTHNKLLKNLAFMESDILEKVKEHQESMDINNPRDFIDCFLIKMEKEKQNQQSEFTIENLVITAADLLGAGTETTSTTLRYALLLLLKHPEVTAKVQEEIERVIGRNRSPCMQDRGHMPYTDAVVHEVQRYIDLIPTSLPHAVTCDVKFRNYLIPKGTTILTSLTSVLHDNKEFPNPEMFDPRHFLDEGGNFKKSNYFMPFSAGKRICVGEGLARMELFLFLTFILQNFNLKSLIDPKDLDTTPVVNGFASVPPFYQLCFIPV
Method in brief: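 Enzyme-substrate mix with proluciferin substrate (P450-Glo CYP2C19 system) preincubated with compounds 10 min at room temperature; NADPH regeneration solution added, 37C for 1 h; detection reagent stops reaction, luminescence read after 20 min. Ketoconazole positive control.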

[16] = biological target: Progesterone receptor (Homo sapiens) (UniProt P06401); experiment: qHTS assay to identify small molecule antagonists of the progesterone receptor (PR) signaling pathway (AID 1346795; active means well fitted inhibition curve with a large enough effect in the signal ratio in the repeat runs, not every such curve was filed as active; the % refers to the signal ratio; further: potency means the concentration at half of the fitted maximal effect)
Sequence of Progesterone receptor (Homo sapiens) (P06401 whole entry, looked up): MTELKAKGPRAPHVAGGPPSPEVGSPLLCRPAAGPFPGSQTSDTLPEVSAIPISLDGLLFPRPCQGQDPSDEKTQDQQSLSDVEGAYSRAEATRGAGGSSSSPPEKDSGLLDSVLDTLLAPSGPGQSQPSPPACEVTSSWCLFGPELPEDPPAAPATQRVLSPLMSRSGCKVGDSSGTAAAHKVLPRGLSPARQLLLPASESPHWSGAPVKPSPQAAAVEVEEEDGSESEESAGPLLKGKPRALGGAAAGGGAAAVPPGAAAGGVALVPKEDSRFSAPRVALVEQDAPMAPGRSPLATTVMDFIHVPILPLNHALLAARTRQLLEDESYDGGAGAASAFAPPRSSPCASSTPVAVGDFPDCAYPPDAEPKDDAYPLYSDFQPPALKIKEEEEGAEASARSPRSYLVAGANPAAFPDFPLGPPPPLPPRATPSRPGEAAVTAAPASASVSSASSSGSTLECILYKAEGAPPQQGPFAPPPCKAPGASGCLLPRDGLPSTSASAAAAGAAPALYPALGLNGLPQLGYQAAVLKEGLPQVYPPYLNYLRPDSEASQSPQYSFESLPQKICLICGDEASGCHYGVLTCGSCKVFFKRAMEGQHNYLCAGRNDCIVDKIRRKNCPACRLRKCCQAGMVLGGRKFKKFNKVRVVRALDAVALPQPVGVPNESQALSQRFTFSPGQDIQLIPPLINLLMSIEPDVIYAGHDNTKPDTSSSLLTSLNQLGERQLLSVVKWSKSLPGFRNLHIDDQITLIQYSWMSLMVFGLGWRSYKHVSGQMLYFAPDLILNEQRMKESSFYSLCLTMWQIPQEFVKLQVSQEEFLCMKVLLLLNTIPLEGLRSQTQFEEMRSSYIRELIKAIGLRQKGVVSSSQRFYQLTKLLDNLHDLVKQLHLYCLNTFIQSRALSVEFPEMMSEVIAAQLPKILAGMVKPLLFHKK
Method in brief: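 Stimulus R5020 at 1 nM final; cells HEK293T PR-UAS-bla; medium with 2% charcoal-stripped FBS; compound exposure 16 hr at 37C, 5% CO2; detection by FRET beta-lactamase substrate, 2 hr, room temperature.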

[17] = qHTS assay to identify small molecule antagonists of the progesterone receptor (PR) signaling pathway - cell viability counter screen (AID 1346798); further: series mostly up to about 92 µM; on the % scale 0 is the no-effect control and ±100 the full control effect; nearly all actives have a fitted effect of over 50% in size
Method in brief: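 In the same plates used for the beta-lactamase readout, cell viability of compound- and R5020-treated PR-UAS-bla HEK293T cells (16 hr, 37C) was assessed by CellTiter-Glo luminescence.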

[18] = biological target: Nuclear receptor subfamily 1 group I member 2 (Rattus norvegicus) (UniProt Q9R1A7); experiment: Rat pregnane X receptor (rPXR) activation by small molecules, qHTS assay (AID 1346983); conditions: rPXR luciferase reporter cells, One-Glo luminescence, 24 h; stronger effect = higher value; further: on the % scale 0 is the no-effect control and ±100 the full control effect; nearly all actives have a fitted effect of over 20% in size
Sequence of Nuclear receptor subfamily 1 group I member 2 (Rattus norvegicus) (Q9R1A7 whole entry, looked up): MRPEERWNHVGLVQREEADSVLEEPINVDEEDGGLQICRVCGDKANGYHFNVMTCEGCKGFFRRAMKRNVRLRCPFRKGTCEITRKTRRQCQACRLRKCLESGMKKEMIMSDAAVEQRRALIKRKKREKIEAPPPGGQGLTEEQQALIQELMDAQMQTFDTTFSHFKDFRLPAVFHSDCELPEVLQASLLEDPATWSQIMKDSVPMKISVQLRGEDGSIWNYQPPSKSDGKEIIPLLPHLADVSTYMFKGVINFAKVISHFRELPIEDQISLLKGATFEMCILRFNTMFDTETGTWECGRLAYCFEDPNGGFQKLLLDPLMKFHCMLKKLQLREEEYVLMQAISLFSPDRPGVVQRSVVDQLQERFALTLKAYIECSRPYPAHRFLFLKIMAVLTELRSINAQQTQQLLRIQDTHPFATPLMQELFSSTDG
Method in brief: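 Luminescent readout (One-Glo luciferase, 30 min room temperature) followed 24 hr compound treatment at 37 C of rPXR cells plated 2,000 per well and preincubated 5hr; qHTS format with compounds delivered in DMSO.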

[19] = biological target: Nuclear receptor subfamily 1 group I member 2 (Homo sapiens) (UniProt O75469); experiment: Human pregnane X receptor (PXR) activation by small molecules, qHTS assay (AID 1346985); further: potency means the concentration at half of the fitted maximal effect; nearly all actives have a fitted effect of over 40% in size
Method in brief: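 DPX-2 cells (HepG2 co-transfected with a PXR response element and a CYP3A4-promoter luciferase construct) were seeded at 2,000 per well, rested 5 hr at 37C, then exposed to DMSO-dissolved compounds for 24 hr. Activation was read as luciferase luminescence.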

CCCCCCCCCCCCc1ccccc1O
active: Potency [1] 68.6 µM | Potency [2] 53.8 µM and 30.6 µM | Potency [3] 54.2 µM and 54.9 µM | Potency [4] 49 µM | Potency [8] 47.9 µM and 30.6 µM | Potency [9] 60.3 µM and 54.5 µM | Potency [10] 53.8 µM and 54.5 µM | Potency [11] 60.3 µM and 68.6 µM | Potency [12] 60.3 µM and 48.6 µM | Potency [13] 6.03 µM | Potency [15] 1.57 µM and 3.17 µM
inactive: outcome [5] | Potency [6] | Potency [7] | Potency [14]

Cc1cc(C2(c3cc(C)c(O)cc3C)OS(=O)(=O)c3ccccc32)c(C)cc1O
61.1 µM (active) and inactive: Potency [13]
active: Potency [1] 30.6 µM and 21.7 µM | Potency [16] 61.1 µM | Potency [8] 35.5 µM and 13.7 µM | Potency [10] 30.6 µM and 13.7 µM | Potency [12] 30.6 µM and 19.3 µM | Potency [14] 39.9 µM
inactive: Potency [2] | Potency [3] | Potency [4] | outcome [5] | Potency [9] | Potency [11]

CC(C)(C)c1ccc(O)c(C(C)(C)C)c1
inactive: Potency [1] | Potency [3] | outcome [5] | Potency [7] | Potency [8] | Potency [13]
active: Potency [9] 30.5 µM and 54.5 µM | Potency [10] 60.9 µM and 54.5 µM | Potency [14] 19.9 µM

COc1ccc(CCN(C)CCCC(C#N)(c2ccc(OC)c(OC)c2)C(C)C)cc1OC (stereo not given)
active: Potency [1] 30.6 µM
inactive: Potency [17] | Potency [2] | Potency [4] | Potency [6] | Potency [7] | Potency [14]

CC(C)CCCCCCc1ccc(O)cc1
active: Potency [8] 50.1 µM | Potency [9] 55.4 µM and 68.6 µM | Potency [10] 44 µM and 61.1 µM | Potency [12] 55.4 µM | Potency [13] 22.1 µM and 9.69 µM | Potency [19] 28.2 µM | Potency [15] 3.62 µM and 4.48 µM
4.94 µM (active) and inactive: Potency [2]
inactive: Potency [4] | outcome [5] | Potency [6] | Potency [7] | max activation [18] -6.01%
40.6 µM (active) and inactive: Potency [14]
27.8 µM (active) and inactive: Potency [1]

O=Nc1ccc(Nc2ccccc2)cc1
active: Potency [16] 54.5 µM | Potency [10] 7.74 µM and 13.7 µM | Potency [13] 61.4 µM and 48.6 µM | Potency [14] 28.4 µM and 35.6 µM
inactive: Potency [1] | Potency [3] | Potency [4] | outcome [5] | Potency [6] | Potency [7] | Potency [9]

CCN(CC)c1ccc2c(C)cc(=O)oc2c1
active: Potency [13] 54.9 µM and 48.6 µM | Potency [15] 40.2 µM and 31.7 µM
inactive: Potency [1] | Potency [17] | Potency [2] | Potency [3] | Potency [4] | Potency [6] | Potency [7] | Potency [8] | Potency [9] | Potency [11] | Potency [14]

Cc1cc(OCCOCC[N+](C)(C)Cc2ccccc2)ccc1C(C)(C)CC(C)(C)C
active: Potency [2] 27.1 µM and 13.3 µM | Potency [3] 43.4 µM and 23.9 µM | Potency [4] 43.4 µM and 23.9 µM | Potency [8] 54.2 µM | Potency [10] 43 µM | Potency [12] 54.2 µM | Potency [14] 17.7 µM and 13.8 µM
inactive: outcome [5] | Potency [6] | Potency [7] | Potency [11] | Potency [13]

— PubChem BioAssay (Tox21)
